The sample as a whole holds a higher share of hits than the screen did.
Tgondii IFNg – inhibitors of Toxoplasma gondii growth with IFN-gamma | Toxoplasma gondii growth in IFN-gamma-treated host cells; hits give low values | activity change, negative = inhibition, % (test concentration not listed) | hit rate 3.8% among 69,000; in the data active = activity change below about -70%, passing the limit was not always enough;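 note: host cells are HeLa cells infected with Toxoplasma gondii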
Large screens that a line does not name were inactive; ! = a repeat was not active.

Cc1nc(C2CCCCN2S(=O)(=O)c2cn(C)cn2)ncc1C(=O)N1CCCCC1 (centres undefined)	none
CN1CCc2c(CNc3ncccn3)n[nH]c2C1	none
CO[C@H]1C=CO[C@@]2(C)Oc3c(C)c(O)c4c(O)c(c(/C=N/N5CCN(C)CC5)c(O)c4c3C2=O)NC(=O)/C(C)=C\C=C/C(C)[C@H](O)[C@@H](C)[C@@H](O)[C@@H](C)[C@@H](OC(C)=O)[C@@H]1C (some centres undefined)	none
COc1ccc(-c2cc(-c3ccc(OC)cc3)nc(-c3ccc(C)o3)c2)cc1	none
CC(=O)Nc1cc(C)c(S(=O)(=O)Nc2ccc3c(c2)N(C)C(=O)CO3)cc1C	none
CCOc1ccc(C(=O)Nc2ccc(-c3nc(Cn4cccn4)c(C)o3)cc2)cc1	Tgondii IFNg -99
NC1=Nc2ccc(Cl)cc2C1(O)c1ccccc1 (centres undefined)	Tgondii IFNg -97
CCOc1ccc(OCc2cccc(C(=O)NCc3cccnc3)c2)cc1	none
CCS(=O)(=O)N1CCC2(CC1)CC(OCC1CCOCC1)CO2 (centres undefined)	none
N#C/C(=C/c1ccc(O)c(O)c1)C(=O)NCCCc1ccccc1	none
O=C(Nc1cccnc1)c1cc(-c2cnc(-c3ccccc3)nc2)cn1CC1CC1	Tgondii IFNg -77
CN(Cc1cc2n(n1)CCNC2)CC1(c2ccccc2)CC1(C)C (centres undefined)	none
CCc1cn[nH]c1C1CCN(C(=O)c2cn(CC3CCCNC3)nn2)CC1 (centres undefined)	none
CC(C)C(=O)N1CCC2(CC1)Nc1ccc(Cl)cc1-n1cccc12	none
O=C(N1CCCCC1)C12CC3CC(CC(C3)C1)C2	none
O=C(CCn1nnc2cc(-c3noc(-c4cccc5[nH]ccc45)n3)ccc21)N1CCCC1	none
Cc1ccc2c(c1)NC1(CCN(C(=O)Nc3cccc(C(F)(F)F)c3)CC1)c1cccn1-2	none
COc1cc(N2CC[C@@H](O)[C@@H]2Cc2ccccc2)ncn1	none
Cc1cccc(CN2CCN(C(=O)c3cn(CCN)nn3)C(C)C2=O)c1 (centres undefined)	none
CN(C)CCN1CCO[C@@H]2CN(Cc3nccs3)C[C@@H]21	none
COc1ccc(C(=O)N(Cc2cccc(F)c2)C2(C(=O)NCc3ccccc3)CCN(C(C)=O)CC2)cc1	none
COc1ccc(CCNC(=O)N2CCC(n3cc(CN)nn3)CC2)cc1	none
CC(C)(C)c1ccc(C(=O)Nc2ccc3oc(-c4ccccc4)nc3c2)cc1	Tgondii IFNg -84
CCOC(=O)c1cncc(C#CCOC(=O)Nc2ccc(OC(F)(F)F)cc2)c1	none
C[C@]12CC[C@@H]3c4ccc(OS(=O)(=O)O)cc4CC[C@H]3[C@@H]1CCC2=O	none
COC(=O)[C@@H]1C[C@H](NC(=O)c2sc3cccc(F)c3c2Cl)CN1C	none
CCCc1nc(NCc2cc(-c3ccc(F)cc3)on2)c2cnn(C)c2n1	none
Cn1cc(CN2C[C@H]3CN(Cc4cccc(F)c4)C[C@H]3C2)cn1	none
CCCNc1c(C(=O)OC)c(=O)[nH]c2c(Cl)cccc12	none
CN1CCOCC2(CCCN(C(=O)c3nn(C)c4ccccc34)C2)C1 (centres undefined)	none
COC(=O)c1c(NCc2ccc(C)o2)c2cccc(Cl)c2[nH]c1=O	none
CCOc1cccc(C2c3[nH]c4ccccc4c3CCN2C(=O)COC)c1 (centres undefined)	none
CN(C)C(=O)N[C@H]1CN(Cc2nccn2C)C2CCCOC21 (some centres undefined)	none
CN(C)CCOc1ccccc1C(=O)N1CCC(Oc2ccccc2F)CC1	none
COc1ccc(S(=O)(=O)Nc2ccc3c(c2)C(=O)N([C@H](C)CO)C[C@H](C)[C@@H](CN(C)S(=O)(=O)c2ccc(Cl)cc2)OCCCC[C@H](C)O3)cc1	Tgondii IFNg -113
c1cc(-c2n[nH]c(C3CCCNC3)n2)ccn1 (centres undefined)	none
O=C(NC1CCCC1)C(c1cccs1)N(Cc1ccccc1)C(=O)Cc1cccs1 (centres undefined)	none
COc1cc2c(cc1OC)C1c3ccccc3N(Cc3ccccc3)C(=O)N1CC2 (centres undefined)	none
C=CC(=O)Nc1ccc2ncnc(Nc3cccc(Br)c3)c2c1	none
COc1cccc(CNC(=O)c2ccc(-c3nc(CN4CCN(c5ccccc5)CC4)c(C)o3)cc2)c1	none
CCCOC1CCCN(C(=O)C(=O)N(C)c2ccccc2)C1 (centres undefined)	none
CC(=O)[C@@]1(O)CCC2C3CCC4=CC(=O)CC[C@]4(C)C3CC[C@@]21C (some centres undefined)	none
Cc1ccc(-c2cc(O)c3c(c2)CN(C(=O)CCN2CCCO2)CCO3)s1	Tgondii IFNg -75
CN1c2ccc(C3=CCCCC3)cc2[C@@H]2[C@@H](CCN2C(=O)c2ccccc2F)[C@@H]1CO	Tgondii IFNg -76
COc1ccccc1NC(=O)NCC(c1cccnc1)c1c[nH]c2ccccc12 (centres undefined)	none
COCCOC(=O)C1=C(C)NC(C)=C(C(=O)OC/C=C/c2ccccc2)C1c1cccc([N+](=O)[O-])c1 (centres undefined)	Tgondii IFNg -73!
C[C@@H]1CCCCO[C@H](CN(C)S(=O)(=O)c2ccc(Cl)cc2)[C@@H](C)CN([C@@H](C)CO)C(=O)c2cc(NC(=O)Nc3ccc(C(F)(F)F)cc3)ccc2O1	none
Cc1cccc(-c2nc(C)c(CCNS(=O)(=O)c3cccc([N+](=O)[O-])c3)s2)c1	none
CCc1ncnc2c1CCN(C(=O)CCc1ccccc1)CC2	none
Cc1occc1C(=O)N1CCn2c(CN3CCCC3=O)nnc2C1	none
CC(C)NC(=O)N1CC[C@@H]2[C@H]1c1cc(-c3ccc(F)cc3)ccc1N(C)[C@@H]2CO	none
O=C(NC1CCCCNC1=O)c1cn(S(=O)(=O)c2ccccc2)c2ccccc12 (centres undefined)	none
COC(=O)c1cc(C)nc2c1c(=O)n(Cc1nc(-c3ccc(OC)cc3)oc1C)c(=O)n2C	none
CCc1nc(Cn2ccnc2-c2cnc(-c3cccc(C)c3)nc2)no1	none
Cc1sc2ncnc(Oc3ccc(OCc4ccccc4)cc3)c2c1C	Tgondii IFNg -101
CCN(CC)S(=O)(=O)c1ccc2c(c1)N(Cc1nc(-c3ccccc3C)oc1C)C(=O)CS2	Tgondii IFNg -77.5
CCOC(=O)C1CCC(CNC(=O)N2CCC3(CC2)c2cccn2-c2ccc(C)cc2N3CC)CC1 (centres undefined)	none
CCCSCCCNc1nc(-c2nnc(-c3ccc(C)cc3)o2)nc2ccccc12	none
COc1cccc(-c2ccc(O)cc2)n1	none
COc1ccc(-c2cc(C)nc(C3CCNCC3)n2)cc1	none
CCOc1cccc(-c2noc(-c3c(O)c4ccccc4n(C)c3=O)n2)c1	none
O=S(=O)(O)c1cc(I)c(O)c2ncccc12	none
Cc1nc(=O)c2ccccc2n1C1=CCN(Cc2ccccc2)CC1	none
COc1ccc2c3c(n(C)c2c1)[C@@H](CO)N(C(=O)CC1CC1)CC31CN(C(=O)NC(C)C)C1	none
CC1CCC2(CC1)NC(=O)N(CC(=O)NCc1nc(Cc3ccccc3)no1)C2=O (centres undefined)	none
Cc1ccc(S(=O)(=O)N2CCC3(CC2)CN(c2ccccc2)C3=O)cc1	none
CCc1cccc(NC(=O)c2c(O)c3cccnc3n(-c3ccc(OC)cc3)c2=O)c1	none
COc1ccccc1CN1C[C@@H](C(=O)NCC2CCOCC2)[C@@H]2OCC[C@H]21	none
CCN1C(=O)CCc2cc(NS(=O)(=O)Cc3ccc(Cl)cc3)ccc21	none
Nc1nc2c(cnn2CCc2ccccc2)c2nc(-c3ccco3)nn12	none
Cc1nc(NCCN2CCc3ccccc3C2)c2cnn(C)c2n1	none
CCN1CCn2c(C)nc(C(=O)Nc3cnc4n3CCCC4)c2C1=O	none
Cc1ccc(C(=O)c2cc(O)c(O)c([N+](=O)[O-])c2)cc1	Tgondii IFNg -80!
Cc1cc(NC(=O)N2CCC3(CC2)Nc2ccccc2-n2cccc23)ccc1Br	Tgondii IFNg -116.4
Cc1oc(-c2ccc(C(=O)NCCC(C)C)cc2)nc1CN1CCN(c2ccccc2)CC1	none
CC[C@H](CC#N)OC(=O)N[C@@H](C)c1cccc(NC(=O)Nc2ccc(-c3cnco3)c(OC)c2)c1	Tgondii IFNg -82
CCc1nnc(CN(C(=O)Cc2c(C)[nH]c3c(F)cccc23)C(C)C)o1	none

Source: PubChem (Broad Institute)
